# Test results from PubChem BioAssay (NCATS).
# Values without a mark were called inactive. The source made the active and inactive calls. Calls follow the shape of the dose curve; as a rule, active = well fitted activation curve with a large enough effect; inconclusive = small, poorly fitted or top-dose-only effect; inactive = no such curve, though single readings can be large or run the other way.
# Molecular target: Parathyroid hormone/parathyroid hormone-related peptide receptor (Homo sapiens) (UniProt Q03431)
# Experiment: qHTS for PTHR1 Agonists: Optimization Screen against the NCGC LOPAC library (AID 1347079); as to activation: 0% is about no effect
# Conditions: HEK293 GP2 PTHR1 GloSensor cAMP luminescence, 1 h; series mostly up to 57.1 µM; activation: at the top concentration
# Text: The goal of the proposed studies is to discover new compounds that act as potent agonists on the parathyroid hormone receptor type-1 (PTHR1). The PTHR1 plays critical roles in maintaining blood calcium and phosphate levels, as well as in controlling bone remodeling. PTHR1 agonists could thus be useful for treating diseases such as hypoparathyroidism and osteoporosis. In the former disease, an agonist drug would help maintain normal blood calcium and phosphate levels under conditions of parathyroid hormone deficiency. In the latter disease, an agonist drug would stimulate new bone formation and thus reduce the risk of fracture, under conditions of bone fragility, as occurs in aging. We performed an optimization assay of the quantitative high-throughput screening (qHTS) for the parathyroid hormone receptor type-1 (PTHR1) against the NCGC LOPAC library collection of […] compounds using a unique HEK-293-derived cell line (GP2) that expresses the PTHR1 and a GloSensor cAMP reporter construct. Increase in signal (activation / agonist) is the desired outcome for compounds of interest. NIH Chemical Genomics Center [NCGC] NIH Molecular Libraries Probe Production Centers Network [MLPCN] MLPCN Grant: P01 DK011794 Assay Submitter (PI): Thomas Gardella PhD, Massachusetts General Hospital
# Reagents / Controls: M-PTH (1-15) peptide hormone fragments was provided by the assay provider and was used as a control. Column 1 was treated with M-PTH titration (1:2 dilution) beginning with a final concentration of 10uM. Column 2 was treated with M-PTH final concentration of 10uM. Columns 3 and 4 were treated with DMSO only to assess background and noise signal. Assay Steps: Four microLiter of cells suspension was dispensed in a 1536-well assay plate at a final density of 3000 cells/well. The plates were incubated overnight, after which 4uL of 0.5mM of BloTium Luciferin plus 0.5mM IBMX was added. Next, the plate was incubated at 37C for 1hr before 23nL of compound (at various final concentrations from 40uM to 0.32uM) and control were added using a 1536-well array Kalypsys pin-tool. The treated plates were again incubated at 37C for another hour. Luminescence signal was obtained using the PerkinElmer ViewLux plate reader after 15min or room temperature incubation.
# Potency is read from the fitted curve at half-maximal effect.
# Sequence of Parathyroid hormone/parathyroid hormone-related peptide receptor (Homo sapiens) (Q03431 whole entry, looked up): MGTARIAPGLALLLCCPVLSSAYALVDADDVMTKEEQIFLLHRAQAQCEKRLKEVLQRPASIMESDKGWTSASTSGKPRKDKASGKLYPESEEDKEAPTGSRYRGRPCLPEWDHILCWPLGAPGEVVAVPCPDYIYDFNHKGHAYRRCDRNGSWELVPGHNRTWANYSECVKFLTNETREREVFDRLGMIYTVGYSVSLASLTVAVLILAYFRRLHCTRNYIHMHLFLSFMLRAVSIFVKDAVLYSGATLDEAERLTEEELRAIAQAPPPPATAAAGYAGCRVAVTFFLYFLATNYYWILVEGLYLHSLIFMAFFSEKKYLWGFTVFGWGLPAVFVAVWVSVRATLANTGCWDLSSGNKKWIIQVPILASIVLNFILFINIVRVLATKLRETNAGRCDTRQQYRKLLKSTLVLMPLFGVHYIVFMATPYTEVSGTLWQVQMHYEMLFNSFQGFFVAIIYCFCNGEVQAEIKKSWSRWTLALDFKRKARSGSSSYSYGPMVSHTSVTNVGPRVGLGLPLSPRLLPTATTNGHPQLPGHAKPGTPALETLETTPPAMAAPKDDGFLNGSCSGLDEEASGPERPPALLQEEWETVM
SMILES,activation [%],Potency
O=[N+]([O-])c1cc(O)c(O)c([N+](=O)[O-])c1,-10.5,
C[N+]1(C)CCc2cc3c(cc2[C@H]1[C@@H]1OC(=O)c2c1ccc1c2OCO1)OCO3,-6.89,
N[C@@H](Cn1oc(=O)[nH]c1=O)C(=O)O,23.1,
O=C(O)c1cc[c]([Hg][Cl])cc1,-21.4,
Cc1c2ccncc2c(C)c2c1[nH]c1ccccc12,-15.1,
NC(Cc1ccc(N(CCCl)CCCl)cc1)C(=O)O (stereo not given),30.1,
C[N+]1(C)CCOC(O)(c2ccc(-c3ccc(C4(O)C[N+](C)(C)CCO4)cc3)cc2)C1 (stereo not given),-17,
NC(N)=Nc1ccc2[nH]c3c(c2c1)C[C@@]1(O)[C@H]2Cc4ccc(O)c5c4[C@@]1(CCN2CC1CC1)[C@H]3O5,12.2,
Oc1ccc2c3c1O[C@H]1c4oc5ccccc5c4C[C@@]4(O)C(C2)N(CC2CC2)CCC314 (stereo not given in full),10.4,
CC(=O)c1c(O)c(C)c(O)c(Cc2c(O)c3c(c(C(=O)/C=C/c4ccccc4)c2O)OC(C)(C)C=C3)c1O,24.7,
CCN1C[C@@]2(COC)C3[C@@H](OC)C4[C@@H]1C3([C@@H]1C[C@]3(O)[C@H](OC(=O)c5ccccc5)[C@@H]1[C@]4(OC(C)=O)[C@@H](O)[C@@H]3OC)[C@H](OC)C[C@H]2O,-8.11,
NC(N)=NOCC[C@H](N)C(=O)O,22.1,
CCCN(CCC)CCc1ccc(O)c(O)c1,-17.2,
C[C@@H]1[C@@H]2Cc3ccc(O)cc3[C@@]1(C)CCN2CC1CC1,-17.4,
NNC(=O)c1ccc(O)cc1,35.8,
C=CCN(C1=NCCN1)c1c(Cl)cccc1Cl,-47.8,
CCCN(CCC)C1Cc2cc(OC)c(OC)cc2C1,34.5,
CCCN(CCC)[C@H]1CCc2c(F)ccc(O)c2C1,14,
NCC(O)c1cc(O)c(O)cc1F (stereo not given),-12.3,
CO[C@H]1CC=C2CCN3CCC4=C(CC(=O)OC4)[C@]23C1,-10.3,

SMILES,activation [%],Potency
CCNC(=O)[C@H]1O[C@@H](n2cnc3c(N)ncnc32)[C@H](O)[C@@H]1O,4.19,
COc1cc(CC(C)N)c(OC)cc1I (stereo not given),-25.4,
C=CCN1C[C@@H](C)N([C@H](c2ccc(C(=O)N(CC)CC)cc2)c2cccc(OC)c2)C[C@@H]1C,-12.9,
CCCN1CC[C@@H]2c3cc(O)ccc3CC[C@@H]21,22,
NC(=O)CI,21.2,
NC(=O)c1ccc(OCC(O)CN2CC=C(c3ccc(F)cc3)CC2)cc1 (stereo not given),14.3,
NCC(CP(=O)(O)O)c1ccc(Cl)cc1 (stereo not given),,18.9 µM (active)
c1ccc2c(N3CCNCC3)cccc2c1,4.49,
CN1CCC(c2c[nH]c3ccc(O)cc23)CC1,6.59,
N=C(N)c1ccc(CS(=O)(=O)F)cc1,-9.73,
O=c1c2ccccc2[se]n1-c1ccccc1,-28,
CCCn1c(C)c(C(=O)c2ccc3ccccc3c2)c2ccccc21,10.4,
CN1CCc2cccc(Cl)c2CC1,6.67,
N[C@@H](Cn1ccc(=O)[nH]c1=O)C(=O)O,15.4,
NC(=O)COc1c(F)cc(SCCNS(=O)(=O)c2ccccc2)cc1F,14.9,
CN1CC[C@@]2(C)c3cc(OC(=O)Nc4ccccc4)ccc3N(C)[C@@H]12,-51,
CN1CCc2cc(O)cc3c2[C@H]1Cc1ccc(O)c(O)c1-3,-4.62,
NNC(N)=O,1.13,
CCCN1CCc2cc(O)cc3c2[C@H]1Cc1ccc(O)c(O)c1-3,-7.63,
COc1ccc2c(c1)/C(=C/c1cnc[nH]1)C(=O)N2,16.9,
